Reference: the supplement of paper PMC9262897, “Low-cost anti-mycobacterial drug discovery using engineered E. coli” (Nature Communications, 2022)
Structures can show the parent of a compound that is named as a salt. ± gives the standard deviation of the averaged measurements.

How the values were obtained:
Assay in all cases: growth (OD600 after 10 h); higher = more growth (less inhibition)
[1] = test system: E. coli TESEC Alr+ wild-type control; conditions: compound 0.1 mM; raw OD600 reference: median of DMSO wells 0.241, cell-free background 0.041
Experimental: (§1)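 TESEC Mtb Alr E. coli, or the Alr+ wild-type control, in 384-well plates with Prestwick library compounds at 0.1 mM and 1% DMSO, across arabinose induction levels of 1E3 to 1E7 nM. Growth is read as OD600 after 10 h at 37 °C in triplicate biological replicates.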

[2] = test system: E. coli TESEC Mtb Alr; conditions: compound 0.1 mM
Experimental: as §1

[3] = test system: E. coli TESEC Mtb Asd; conditions: compound 0.1 mM
Experimental: (§2)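 TESEC E. coli strains in which the native enzyme is deleted and replaced by arabinose-inducible Mtb Asd, DapB, CysH or TrpD, each grown in its selective medium. Strains were screened against the Prestwick library at 0.1 mM and 1% DMSO in 384-well format at low and high arabinose induction. Growth is read as OD600 after 10 h in triplicate.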

[4] = test system: E. coli TESEC Mtb DapB; conditions: compound 0.1 mM
Experimental: as §2

[5] = test system: E. coli TESEC Alr+ wild-type control; conditions: compound 0.1 mM; raw OD600 reference: median of DMSO wells 0.49, cell-free background 0.052
Experimental: (§3)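 TESEC Mtb Alr E. coli (ΔaraC ΔtolC ΔentC Δalr ΔdadX, arabinose-inducible Mtb Alr) or the Alr+ wild-type control strain, grown in defined M9-fructose medium without D-alanine in 96-well plates with Prestwick library compounds at 0.1 mM and 1% DMSO. Low Alr induction is 0.1 µM arabinose and high induction is 10 mM arabinose.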

[6] = test system: E. coli TESEC Mtb Alr; conditions: compound 0.1 mM; remark: listed apart in the source
Experimental: as §3

[7] = arabinose 1000 nM, raw OD600 reference: median of DMSO wells 0.294, cell-free background 0.041
[8] = arabinose 10000 nM, raw OD600 reference: median of DMSO wells 0.264, cell-free background 0.041
[9] = arabinose 100000 nM, raw OD600 reference: median of DMSO wells 0.201, cell-free background 0.041
[10] = arabinose 1000000 nM, raw OD600 reference: median of DMSO wells 0.193, cell-free background 0.041
[11] = arabinose 10000000 nM, raw OD600 reference: median of DMSO wells 0.146, cell-free background 0.041
[12] = arabinose induction (level): High, raw OD600 reference: median of DMSO wells 0.331, cell-free background 0.041
[13] = arabinose induction (level): Low, raw OD600 reference: median of DMSO wells 0.417, cell-free background 0.041
[14] = arabinose induction (level): High, raw OD600 reference: median of DMSO wells […], cell-free background 0.041
[15] = arabinose induction (level): Low, raw OD600 reference: median of DMSO wells 0.227, cell-free background 0.041
[16] = arabinose 100 nM, raw OD600 reference: median of DMSO wells 0.413, cell-free background 0.052
[17] = arabinose 10000000 nM, raw OD600 reference: median of DMSO wells […], cell-free background 0.052

SMILES | growth [1] | growth [2, 7] | growth [2, 8] | growth [2, 9] | growth [2, 10] | growth [2, 11] | growth [3, 12] | growth [3, 13] | growth [4, 14] | growth [4, 15] | growth [5] | growth [6, 16] | growth [6, 17]
OC(CCCN1CCCCC1)(c1ccccc1)c1ccccc1 [Diphenidol hydrochloride] | 0.227 ± 0.0039 | 0.278 ± 0.0057 | 0.257 ± 0.0075 | 0.2 ± 0.02 | 0.162 ± 0.0026 | 0.137 ± 0.0047 | 0.262 ± 0.012 | 0.488 ± 0.018 | 0.182 ± 0.018 | 0.221 ± 0.054 | 0.48 ± 0.034 | 0.407 ± 0.008 | 0.345 ± 0.0049
CC(C)NC[C@@H](O)COc1cccc2ccccc12 [(R)-Propranolol hydrochloride] | 0.205 ± 0.01 | 0.262 ± 0.0043 | 0.291 ± 0.0066 | 0.186 ± 0.015 | 0.216 ± 0.028 | 0.142 ± 0.0024 | 0.263 ± 0.076 | 0.2622 ± 0.0023 | 0.193 ± 0.01 | 0.212 ± 0.027 | 0.58 ± 0.019 | 0.4273 ± 0.0035 | 0.326 ± 0.012
COc1ccc(C(=O)CC(=O)c2ccc(C(C)(C)C)cc2)cc1 [Avobenzone] | 0.116 ± 0.017 | 0.188 ± 0.026 | 0.197 ± 0.016 | 0.176 ± 0.02 | 0.107 ± 0.033 | 0.109 ± 0.0074 | 0.277 ± 0.068 | 0.27 ± 0.0061 | 0.202 ± 0.072 | 0.239 ± 0.055 | 0.533 ± 0.076 | 0.247 ± 0.058 | 0.267 ± 0.0055
Cc1c(O)cccc1C(=O)N[C@@H](CSc1ccccc1)[C@H](O)CN1C[C@H]2CCCC[C@H]2C[C@H]1C(=O)NC(C)(C)C [Nelfinavir mesylate] | 0.279 ± 0.06 | 0.329 ± 0.0095 | 0.284 ± 0.031 | 0.323 ± 0.062 | 0.148 ± 0.0082 | 0.276 ± 0.041 | 0.215 ± 0.019 | 0.275 ± 0.015 | 0.197 ± 0.077 | 0.23 ± 0.086 | – | – | –
COc1cc(C(=O)N2CCOCC2)cc(OC)c1OC [Trimetozine] | 0.253 ± 0.004 | 0.313 ± 0.014 | 0.2694 ± 0.0015 | 0.22 ± 0.0037 | 0.203 ± 0.023 | 0.14 ± 0.0052 | 0.288 ± 0.0085 | 0.441 ± 0.018 | 0.192 ± 0.02 | 0.229 ± 0.0089 | 0.616 ± 0.021 | 0.401 ± 0.0073 | 0.363 ± 0.0044
Nc1ccc(S(=O)(=O)Nc2nccs2)cc1 [Sulfathiazole] | 0.244 ± 0.013 | 0.275 ± 0.013 | 0.203 ± 0.0029 | 0.202 ± 0.029 | 0.125 ± 0.0031 | 0.142 ± 0.006 | 0.377 ± 0.045 | 0.384 ± 0.032 | 0.197 ± 0.012 | 0.199 ± 0.025 | 0.5194 ± 0.0026 | 0.422 ± 0.013 | 0.343 ± 0.02
COc1ccccc1OCC(O)CN1CCN(CC(=O)Nc2c(C)cccc2C)CC1 (stereo not drawn) [Ranolazine] | 0.207 ± 0.0059 | 0.309 ± 0.036 | 0.285 ± 0.0092 | 0.155 ± 0.012 | 0.178 ± 0.0088 | 0.135 ± 0.0073 | 0.171 ± 0.014 | 0.342 ± 0.085 | 0.174 ± 0.023 | 0.226 ± 0.021 | 0.471 ± 0.068 | 0.4233 ± 0.0032 | 0.301 ± 0.014
CCCN(CCC)CCc1cccc2c1CC(=O)N2 [Ropinirole HCl] | 0.239 ± 0.0025 | 0.301 ± 0.0083 | 0.251 ± 0.0073 | 0.195 ± 0.025 | 0.18 ± 0.009 | 0.146 ± 0.0056 | 0.379 ± 0.066 | 0.441 ± 0.035 | 0.198 ± 0.013 | 0.211 ± 0.025 | 0.443 ± 0.028 | 0.408 ± 0.01 | 0.366 ± 0.0066
CC(=O)OCC(=O)[C@@]1(O)CC[C@H]2[C@@H]3CCC4=CC(=O)CC[C@]4(C)[C@H]3[C@@H](O)C[C@@]21C [Cortisol acetate] | 0.234 ± 0.0044 | 0.297 ± 0.016 | 0.237 ± 0.0043 | 0.184 ± 0.018 | 0.151 ± 0.0056 | 0.141 ± 0.0061 | 0.366 ± 0.052 | 0.506 ± 0.028 | 0.213 ± 0.0036 | 0.206 ± 0.011 | 0.517 ± 0.032 | 0.399 ± 0.014 | 0.289 ± 0.011
Nc1ccn([C@@H]2O[C@H](CO)[C@@H](O)C2(F)F)c(=O)n1 [Gemcitabine] | 0.1523 ± 0.0014 | 0.208 ± 0.012 | 0.193 ± 0.029 | 0.126 ± 0.012 | 0.116 ± 0.0036 | 0.164 ± 0.003 | 0.137 ± 0.0051 | 0.133 ± 0.0042 | 0.157 ± 0.0053 | 0.177 ± 0.035 | 0.51 ± 0.05 | 0.321 ± 0.018 | 0.217 ± 0.0091
CN1CC2c3ccccc3Oc3ccc(Cl)cc3C2C1 (stereo not drawn) [Asenapine maleate] | 0.184 ± 0.004 | 0.159 ± 0.012 | 0.225 ± 0.0073 | 0.18 ± 0.004 | 0.123 ± 0.0024 | 0.164 ± 0.0081 | 0.229 ± 0.031 | 0.295 ± 0.017 | 0.213 ± 0.0042 | 0.254 ± 0.026 | 0.44 ± 0.01 | 0.417 ± 0.0072 | 0.266 ± 0.0045
CN(C)CCCN1c2ccccc2Sc2ccc(Cl)cc21 [Chlorpromazine hydrochloride] | 0.0844 ± 0.00072 | 0.054 ± 0.0094 | 0.04817 ± 5.8e-05 | 0.0531 ± 0.008 | 0.0443 ± 0.00046 | 0.0452 ± 0.00035 | 0.0646 ± 0.0046 | 0.0699 ± 0.0027 | 0.13 ± 0.012 | 0.25 ± 0.08 | 0.105 ± 0.046 | 0.425 ± 0.0072 | 0.0848 ± 0.022
N=C(N)NCC1COC2(CCCCC2)O1 (stereo not drawn) [Guanadrel sulfate] | 0.241 ± 0.0075 | 0.296 ± 0.0091 | 0.258 ± 0.0067 | 0.204 ± 0.017 | 0.183 ± 0.0022 | 0.138 ± 0.0046 | 0.363 ± 0.079 | 0.368 ± 0.036 | 0.22 ± 0.023 | 0.227 ± 0.039 | 0.635 ± 0.012 | 0.406 ± 0.013 | 0.324 ± 0.012
CCc1cccc(CC)c1NC(=O)CN(CC(=O)O)CC(=O)O [Etifenin] | 0.2457 ± 0.00078 | 0.295 ± 0.011 | 0.276 ± 0.0042 | 0.231 ± 0.012 | 0.192 ± 0.011 | 0.146 ± 0.0052 | 0.29 ± 0.033 | 0.375 ± 0.09 | 0.179 ± 0.015 | 0.196 ± 0.003 | 0.603 ± 0.11 | 0.412 ± 0.012 | 0.338 ± 0.017
CC(=O)c1ccc2c(c1)N(CCCN(C)C)c1ccccc1S2 [Acetopromazine maleate salt] | 0.183 ± 0.0048 | 0.228 ± 0.0028 | 0.263 ± 0.016 | 0.208 ± 0.023 | 0.123 ± 0.0016 | 0.152 ± 0.0028 | 0.214 ± 0.025 | 0.301 ± 0.033 | 0.188 ± 0.012 | 0.217 ± 0.021 | 0.47 ± 0.012 | 0.399 ± 0.011 | 0.322 ± 0.015
O=C(O)CCCC[C@@H]1SC[C@@H]2NC(=O)N[C@@H]21 [Biotin] | 0.257 ± 0.0089 | 0.309 ± 0.0092 | 0.265 ± 0.016 | 0.217 ± 0.028 | 0.206 ± 0.018 | 0.145 ± 0.0046 | 0.347 ± 0.05 | 0.418 ± 0.045 | 0.18 ± 0.0081 | 0.208 ± 0.022 | 0.615 ± 0.056 | 0.408 ± 0.0076 | 0.354 ± 0.014
COc1ccccc1Oc1c(NS(=O)(=O)c2ccc(C(C)(C)C)cc2)nc(-c2ncccn2)nc1OCCO [Bosentan] | 0.227 ± 0.0037 | 0.253 ± 0.0068 | 0.269 ± 0.014 | 0.276 ± 0.011 | 0.103 ± 0.0025 | 0.147 ± 0.0018 | 0.253 ± 0.045 | 0.335 ± 0.065 | 0.177 ± 0.022 | 0.247 ± 0.051 | 0.544 ± 0.091 | 0.417 ± 0.0042 | 0.237 ± 0.015
